This is part of a sample that, as a whole, favours compounds with a hit. Of some 83,000 tested, about 20% had one in any assay.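 In brief: 96-well plates, 48 h treatment, single concentration, percent growth endpoint.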 Unmarked numbers belong to inactive results. Calls of active or inactive are those of the source. Rule for the calls: active = growth percent below 10; inactive = the rest.
Tested on: UACC-62 melanoma
Experiment: NCI-60 one-dose screen, 48 h (100 = growth as untreated, 0 = no growth, -100 = all killed)
Details: 10 µM unless noted

Compound	growth
N#Cc1cccc(CN2CCC3=C(C2)C(=O)N(Cc2ccc(Cl)cc2)C2=NCCN23)c1	29.9%
COc1ccc(Oc2ccc(/C=N/NC(=O)CSc3nc4ccccc4c(=O)n3-c3ccc(Cl)cc3)cc2)cc1	61.9%
O=C(NNc1nc2cc(F)c(F)cc2n2c(CN3CC4CNCC4C3)ccc12)c1ncccn1 (stereo not drawn)	-20.1% (active)
COc1cc(/C=C2\C(=O)Nc3cc(Cl)ccc32)ccc1OCc1ccc(F)cc1	88.8%
C#CCOc1ccc(/C=N\Nc2nc(-c3ccc(C)cc3)cs2)cc1OC	74.7%
C=CCOc1cccc(/C=C2\SC(=S)N(C3CC(=O)N(c4ccc(Br)cc4)C3=O)C2=O)c1 (stereo not drawn)	86.8%
COc1ccc(S(=O)(=O)NCCCNc2nccc(-c3[nH]c(-c4ccccc4)nc3-c3ccc(Cl)c(O)c3)n2)cc1	18.1%
CCn1c2ccccc2c2cc(-n3nncc3-c3ccccc3)ccc21	35.5%
N#Cc1cccc(CN2CCC3=C(C2)C(=O)N(Cc2ccc(Cl)cc2)C2=NCCCN23)c1	25%
COc1ccc(COc2ccc(/C=C3\C(=O)Nc4ccccc43)cc2OC)cc1	96.7%
O=C(NNc1nc2cc(F)ccc2n2c(CN3CC4CNCC4C3)ccc12)c1cnccn1 (stereo not drawn)	1.75% (active)
COc1ccc2[nH]cc(-c3csc4nc(-c5ccccc5)cn34)c2c1	32.4%
COC(=O)C[Se]C(=O)Cc1c(C)n(C(=O)c2ccc(Cl)cc2)c2ccc(OC)cc12	69.6%
CCOc1ccc(NC2=C(Cl)C(=O)c3nc(C)ccc3C2=O)cc1	-43.3% (active)
COc1cccc(/C=C(/C)c2ccc3cccc(OC)c3[o+]2)c1O	80.3%
NC(N)=Nc1ccc(Oc2cccc(NC(N)=Nc3ccc(Cl)c(C(F)(F)F)c3)c2)cc1	47.8%
COc1ccc(CCOc2cc3c(cc2OC)CCN(C(=O)NCc2cocn2)C3c2ccc(C)cc2C)cc1 (stereo not drawn)	24%
O=C1C(c2ccccc2)=C(N2CCc3ccccc32)OC1(Cl)Cl	81.4%
O=C(NNc1nc2cc(F)ccc2n2c(CN3CCCC3)ccc12)c1cnccn1	17.9%

Compound	growth
O=C(NNc1nc2cc(F)cc(F)c2n2cccc12)c1cnccn1	5.21% (active)
O=C(O)c1ccc(-n2cc(CNc3cc(F)c(F)c(F)c3)c(-c3ccc(F)cc3)n2)cc1	64.9%
COc1ccc(NC2=C(Cl)C(=O)c3nc(C)ccc3C2=O)cc1OC	71.8%
O=C(NNc1nc2cc(F)c(F)cc2n2c(CN3CC4CNCC4C3)ccc12)c1cnccn1 (stereo not drawn)	-1.09% (active)
C[C@H](CCC(=O)NCc1ccc(C(=O)Nc2ccccc2N)cc1)[C@H]1CC[C@H]2[C@@H]3[C@@H](O)C[C@@H]4C[C@H](O)CC[C@]4(C)[C@H]3CC[C@]12C	36.7%
CC(=O)c1cc(C(=O)c2ccc(Br)cc2)n2cc(C)cc(C)c12	82.6%
NC(=O)c1cccc(-n2ccc3cc(NC(=O)Nc4ccc(N5CCOCC5)c(C(F)(F)F)c4)ccc32)n1	-16.1% (active)
COc1ccc2c(c1)c(CC(=O)[Se]CC(=O)O)c(C)n2C(=O)c1ccc(Cl)cc1	63.6%
CN(C)CCNC(=O)c1ccc(-c2nc3ccc4[nH]ncc4c3c3c2COCC3)cc1	-24.7% (active)
COc1ccc2c(c1)c(CC(=O)[Se]CCC#N)c(C)n2C(=O)c1ccc(Cl)cc1	41.3%
CN1CCN(Cc2ccc(NC(=O)c3cncc(C#Cc4cnc5ccc(OCC(C)(C)O)nn45)c3)cc2C(F)(F)F)CC1	-41.1% (active)
CNC(=O)c1cc(N2CCc3cc(NC(=O)Nc4ccc(Cl)c(C(F)(F)F)c4)ccc32)ccn1	51.8%
O=C(CSc1nc2ccccc2c(=O)n1-c1ccc(Cl)cc1)N/N=C/c1ccc(N2CCCCC2)cc1	73.5%
CCOc1ccc(C(=O)Nc2ncc(Cc3ccc(F)cc3)s2)cc1	33%
Cc1c(Cl)cccc1S(=O)(=O)Nc1ccc2c(c1)C(=O)N(C1CCC(=O)NC1=O)C2=O (stereo not drawn)	98.4%
CC/C(=C/c1cc(OC)ccc1O)c1ccc2cc(OC)ccc2[o+]1	21.4%
COc1c(N2CC3CCCNC3C2)c(F)cc2c(=O)c(C(=O)N/N=C/c3ccc4c(c3)OCO4)cn(C3CC3)c12 (stereo not drawn)	90.7%
CN1CCN(Cc2ccc(NC(=O)c3cncc(C#Cc4cnc5ccc(OCC6(C)COC6)nn45)c3)cc2C(F)(F)F)CC1	-90.5% (active)
O=C(NNc1nc2cc(F)c(F)cc2n2cccc12)c1cnccn1	22.2%

— PubChem BioAssay (NCI)
